In PubChem BioAssay (NCATS) one finds outcome data, which are given here for 40 compounds.

Inconclusive results are not listed. Calls of active or inactive are those of the source. Calls come from the whole dose curve.

Sequence of Vitamin D3 receptor (Homo sapiens) (P11473 whole entry, looked up): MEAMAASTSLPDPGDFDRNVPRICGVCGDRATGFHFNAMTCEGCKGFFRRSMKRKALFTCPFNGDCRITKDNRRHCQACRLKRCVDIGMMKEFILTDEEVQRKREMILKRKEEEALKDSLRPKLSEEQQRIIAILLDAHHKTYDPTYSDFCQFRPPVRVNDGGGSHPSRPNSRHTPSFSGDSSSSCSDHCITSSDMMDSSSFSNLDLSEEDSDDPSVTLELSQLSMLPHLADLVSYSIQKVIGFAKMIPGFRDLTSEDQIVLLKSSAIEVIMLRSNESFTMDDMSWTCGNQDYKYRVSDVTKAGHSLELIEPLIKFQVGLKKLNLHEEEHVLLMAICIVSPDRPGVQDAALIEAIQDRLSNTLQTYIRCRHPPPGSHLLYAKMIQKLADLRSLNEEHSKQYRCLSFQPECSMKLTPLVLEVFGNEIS

The test addresses Vitamin D3 receptor (Homo sapiens) (UniProt P11473). The experiment in a line: qHTS assay for small molecule agonists of vitamin D receptor signaling (AID 588543). The following applies: HEK293T VDR-UAS-bla, beta-lactamase ratio, 16 h; series mostly up to 76.8 µM. From the text:
NIH Chemical Genomics Center [NCGC]
U.S. Environmental Protection Agency [EPA]
National Institutes of Environmental Health Sciences [NIEHS]
National Toxicology Program [NTP]
The Vitamin D receptor (VDR) is a member of nuclear hormone receptor superfamily and it plays a critical role in calcium homeostasis and bone metabolism. It plays a role in inducing cell differentiation, inhibiting cell growth and in thrombogenicity. So, VDR that mediates these effects represents a pharmacological target in prevention and treatment of hyperproliferative malignancies, such as cancer and psoriasis, cardiovascular, immunological, inflammatory and renal diseases etc.
NCGC Assay Protocol Summary
Using a beta-lactamase reporter-gene under control of Vitamin D receptor (VDR) response element, a cell-based assay [GeneBLAzer (VDR -UAS-bla assay developed by Invitrogen] was used to measure VDR ligands signaling. GeneBLAzer VDR -UAS-bla HEK293T cells were used with assay medium containing 2% charcoal-stripped FBS. The assay was performed in clear bottom black Greiner 1536-well plates. 1-alpha,25-Dihydroxy vitaminD3 was used as a positive control in the screen. Library compounds were measured for their ability to stimulate the reporter gene activity. Compounds were screened in a titration series in 1536-well format. The fluorescence intensity (405 nm excitation, 460/530 nm emission) was measured using an EnVision plate reader. Data was normalized relative to 1-alpha,25-Dihydroxy vitaminD3 control (50 nM, 100%) and DMSO only wells (basal, 0%). Concentration-response titration points for each compound were fitted to the Hill equation yielding concentrations of half-maximal stimulation (EC50) and maximal response (efficacy) values.
qHTS protocol for VDR beta-lactamase assay in agonist mode
[Step] [Parameter] [Value] [Description]
1. Reagent; 6 uL; 2000 cells/well
2. Incubation; 37 C for 5 hrs
4. Controls (1-alpha,25-Dihydroxy vitaminD3); 23 nL,
- Final concentrations of 50 nM and 15 nM in two columns
5. Incubation; 37 C for 16 hrs
6. Detection reagent; 1 uL of CCF4-dye
7. Incubation; RT for 2 hrs
8. Detection; Fluorescence; Envision plate reader
With `CC(Oc1cc(Cl)c(Cl)cc1Cl)C(=O)O` (stereo not given), the result was inactive.

As to `CCOP(=O)(OCC)OC(Cl)C(Cl)(Cl)Cl` (stereo not given), the outcome was inactive. With `CC(=NC#N)N(C)Cc1ccc(Cl)nc1`, the outcome was inactive. `COc1nc(C)nc(NC(=O)NS(=O)(=O)c2ccccc2CCC(F)(F)F)n1`: the result was inactive. To `CC(C)N1C(=O)N(c2ccccc2)CSC1=NC(C)(C)C` belongs “inactive”; to `CC(C)(C)[C@@H](O)/C(=C\c1ccc(Cl)cc1Cl)n1cncn1`, “inactive”; to `CC1(c2ccc(Oc3ccccc3)cc2)OC(=O)N(Nc2ccccc2)C1=O` (stereo not given), “inactive”. In the case of `CCOP(=O)(OCC)Oc1ccc([N+](=O)[O-])cc1` it was “inactive”; in that of `Cc1cc(C)nc(NC(=O)NS(=O)(=O)c2ccccc2C(=O)OC2COC2)n1`, “inactive”; in that of `COc1cc(OC)nc(NC(=O)NS(=O)(=O)c2ncccc2OCC(F)(F)F)n1`, “inactive”. As to `Clc1ccc([C@]2(Cn3cncn3)C[C@H](Br)CO2)c(Cl)c1`, the outcome was inactive. With `O=C(O)c1c(Cl)ccc2cc(Cl)cnc12`, the outcome was inactive. As to `C=C(C)CN(CC)c1c([N+](=O)[O-])cc(C(F)(F)F)cc1[N+](=O)[O-]`, the outcome was inactive. To `O=C(Nc1ccccc1)Nc1cnns1` belongs “inactive”; to `CN1COCN(Cc2cnc(Cl)s2)/C1=N\[N+](=O)[O-]`, “inactive”.

As for `Oc1ccc(C2(c3ccc(O)cc3)c3ccccc3-c3ccccc32)cc1`, the result was inactive.

For `Clc1ccccc1-c1nnc(-c2ccccc2Cl)nn1`, the result was inactive. For `CC(C)CC(C)Nc1ccc(Nc2ccccc2)cc1` (stereo not given), the outcome was inactive. In the case of `Cc1cc(C)nc(Nc2ccccc2)n1` it was “inactive”; in that of `CCOP(=S)(Oc1cnc(C(C)(C)C)nc1)OC(C)C` (stereo not given), “inactive”.

`CC1(C)CCC(Cc2ccc(Cl)cc2)C1(O)Cn1cncn1` (stereo not given): the outcome was inactive. In the case of `ClC1=C(Cl)[C@]2(Cl)[C@H]3[C@H]([C@@H]4C=C[C@H]3C4)[C@]1(Cl)C2(Cl)Cl`, the outcome was inactive. In the case of `C1=Cc2cccc3cccc1c23` it was “inactive”; in that of `CCOP(=S)(OCC)SCn1c(=O)oc2cc(Cl)ccc21`, “inactive”; in that of `OC(Cn1cncn1)(c1ccc(F)cc1)c1ccccc1F` (stereo not given), “inactive”. For the compound `O=C(NC(=O)c1c(F)cccc1F)Nc1cc(Cl)c(OC(F)(F)C(F)C(F)(F)F)c(Cl)c1F` (stereo not given), the result was inactive.

As for `CCC[CH2][Sn]([CH2]CCC)([O]C(C)=O)[O]C(C)=O`, the result was inactive. As for `CCNc1nc(NCC)nc(SC)n1`, the result was inactive. Regarding `COP(=O)(OC)OC(Br)C(Cl)(Cl)Br` (stereo not given), the result was inactive.

Turning to `O=[As](O)(O)O`, the result was inactive. To `CCCCC(CC)COC(=O)Cl` (stereo not given) belongs “inactive”; to `CCC(C)(C)c1ccc(O)c(C(C)(C)CC)c1`, “inactive”. In the case of `CSC(=O)c1c(C(F)F)nc(C(F)(F)F)c(C(=O)SC)c1CC(C)C`, the result was inactive. In the case of `CCNC(=O)NC(=O)/C(C#N)=N/OC`, the outcome was inactive.

Consider `COP(=O)(OC)SCn1c(=O)oc2cc(Cl)cnc21`, for which the result was inactive. `C=CCOC(=O)C(C)(C)OC(=O)c1cc(-n2c(=O)cc(C(F)(F)F)n(C)c2=O)ccc1Cl`: the result was inactive. For `Cc1c(COC(=O)C2C(/C=C(\Cl)C(F)(F)F)C2(C)C)cccc1-c1ccccc1` (stereo not given), the outcome was inactive.

In the case of `O=C1C(Cl)=C(Cl)C(=O)c2ccccc21`, the outcome was inactive. With `CCOS(=O)(=O)OCC`, the outcome was inactive.

For `CC(C)(C#N)N=NC(C)(C)C#N`, the outcome was inactive.
